Data as given in the antibiotic and cytotoxicity screens of Wong et al. (2023).
The whole screen tested about 39,000 compounds, of which about 3,300 (8.5%) were called active. The sample as a whole holds a higher share of actives than the screen did.

What follows are molecules tested on HepG2 (assay: cytotoxicity call (relative viability < 0.9)). Details: 10 µM.

Compound	cytotoxicity call
C[C@@H]1CN([C@H](C)CO)C(=O)c2cc(NC(=O)C3CCCCC3)ccc2O[C@H]1CN(C)Cc1ccc(-c2ccccc2)cc1	inactive
COc1cccc(-c2cnc3c(c2)C(=O)N([C@H](C)CO)C[C@H](C)[C@H](CN(C)S(=O)(=O)c2cccc(F)c2)O3)c1	inactive
C[C@@H]1CN([C@@H](C)CO)C(=O)c2cc(NC(=O)CCC(F)(F)F)ccc2O[C@@H](C)CCCCO[C@H]1CN(C)Cc1ccc(C(F)(F)F)cc1	inactive
C[C@H]1CCCCO[C@@H](CN(C)Cc2ccccc2)[C@@H](C)CN([C@@H](C)CO)C(=O)c2cc(NS(=O)(=O)c3ccc(Cl)cc3)ccc2O1	active
COc1cc(C=CC(=O)N2CCC=CC2=O)cc(OC)c1OC	active
COc1ccccc1CNC(=O)C[C@@H]1C[C@H]2c3cc(NC(=O)c4ccc5c(c4)OCO5)ccc3O[C@H]2[C@H](CO)O1	inactive
O=C(O)c1cc(=O)cc[nH]1	inactive
COc1ccc([Si](C)(C)[C@H]2[C@H](CC(=O)N3Cc4ccccc4C[C@H]3CO)O[C@@]3(C(=O)N(C)c4c(Br)cc(C)cc43)[C@@H]2C)cc1	inactive
CN1C(=O)c2cc(NS(=O)(=O)c3cccc(F)c3)ccc2OC[C@H]2O[C@@H](CC(=O)NCCN3CCCCC3)CC[C@H]21	inactive
CCCCC[C@@H](C)N	inactive
NCc1ccc(C(N)=O)cc1	inactive
O=C(CCCCCCC(=O)Nc1ccc([C@H]2C[C@H](c3ccccc3)O[C@H](c3cccc(Oc4ccccc4)c3)O2)cc1)NO	inactive
C[C@@H]1CN([C@@H](C)CO)C(=O)c2cccc(NC(=O)C3CCOCC3)c2O[C@@H]1CN(C)S(=O)(=O)c1ccccc1	inactive
Cc1noc(C)c1NC(=O)N(C)C[C@@H]1Oc2ccc(NC(=O)Nc3ccc(C(F)(F)F)cc3)cc2CC(=O)N([C@H](C)CO)C[C@H]1C	inactive
COc1cccc(S(=O)(=O)Nc2ccc3c(c2)[C@H]2C[C@H](CC(=O)NC4CCCCC4)O[C@@H](CO)[C@H]2O3)c1	inactive
C[C@@H]1CN([C@H](C)CO)C(=O)c2cc(NC(=O)Nc3ccccc3)ccc2O[C@@H](C)CCCCO[C@H]1CN(C)Cc1ccc(Cl)c(Cl)c1	active
C[C@H](CO)N1C[C@H](C)[C@H](CN(C)C(=O)NC2CCCCC2)OCCCC[C@H](C)Oc2ccc(NC(=O)NC3CCCCC3)cc2C1=O	inactive
C[C@H](CO)N1C[C@H](C)[C@H](CN(C)S(=O)(=O)c2cccs2)OCCCC[C@H](C)Oc2ccc(NC(=O)CCC(F)(F)F)cc2C1=O	inactive
C[C@@H]1CN([C@@H](C)CO)C(=O)c2c(c3ccccc3n2C)-c2ccccc2CO[C@H]1CN(C)C(=O)c1ccc(F)cc1	inactive
C[C@H]1CCCCO[C@H](CN(C)C(=O)Nc2ccc(C(F)(F)F)cc2)[C@@H](C)CN([C@@H](C)CO)C(=O)c2cc(NS(=O)(=O)c3ccccc3)ccc2O1	active
NC(Cn1ccc(=O)c(O)c1)C(=O)O (stereo unspecified)	active

Compound	cytotoxicity call
COc1ccc(S(=O)(=O)N[C@@H]2C=C[C@@H](CC(=O)N3CCN(c4ccccc4)CC3)O[C@H]2CO)cc1	inactive
O=c1[nH]c(=O)c2ccccc2o1	inactive
Cc1ccc(S(=O)(=O)N(C)C[C@@H]2Oc3ccc(NS(=O)(=O)c4cn(C)cn4)cc3C(=O)N([C@@H](C)CO)C[C@H]2C)cc1	inactive
C[C@H](CO)N1C[C@H](C)[C@@H](CN(C)C(=O)Nc2ccccc2)Oc2ccc(NC(=O)Nc3ccc(C(F)(F)F)cc3)cc2CC1=O	inactive
C[C@@H]1CCCCO[C@H](CN(C)C)[C@H](C)CN([C@H](C)CO)C(=O)c2cc(NC(=O)Nc3ccc(C(F)(F)F)cc3)ccc2O1	active
CSc1nn(C)c2cnn(C)c(=O)c12	inactive
COc1ccc(C(=O)O)c(O)c1OC	inactive
Cc1ncc([N+](=O)[O-])n1CCO	inactive
O=c1c(O)c(-c2ccccc2)oc2ccccc12	inactive
COc1ccc(CCNC(=O)[C@@]2(Sc3ccc(C)cc3)CC(=O)N(Cc3ccccc3C(F)(F)F)[C@@H]2c2ccc(CO)cc2I)cc1	inactive
C[C@H]1CN([C@@H](C)CO)C(=O)Cc2cc(NS(=O)(=O)c3ccc(Cl)cc3)ccc2O[C@H]1CN(C)Cc1ccc(Cl)c(Cl)c1	active
O=C(/C=C/c1ccc(O)c(O)c1)O[C@H]1[C@H](O)[C@@H](O)[C@H](OCCc2ccc(O)c(O)c2)O[C@@H]1CO	inactive
O=C(C[C@@H]1C[C@H]2c3cc(NC(=O)NC4CCCC4)ccc3O[C@H]2[C@H](CO)O1)NCCN1CCCCC1	inactive
C[C@@H]1CN([C@@H](C)CO)C(=O)c2cccc(NC(=O)c3ccncc3)c2O[C@@H]1CN(C)S(=O)(=O)c1cn(C)cn1	inactive
C[C@H]1CN([C@@H](C)CO)C(=O)c2cc(C#Cc3ccccc3F)cnc2O[C@@H]1CN(C)C(=O)c1ccc2c(c1)OCO2	inactive
C[C@H]1CN([C@@H](C)CO)C(=O)c2cc(NC(=O)C3CC3)ccc2O[C@H]1CN(C)Cc1ccc(-c2ccccc2)cc1	inactive
C[C@@H]1O[C@@H](O[C@@H]2CC[C@@]3(C)[C@@H](CC[C@]4(C)[C@@H]3CC=C3[C@@H]5CC(C)(C)CC[C@]5(C(=O)O[C@@H]5O[C@H](CO[C@@H]6O[C@H](CO)[C@@H](O)[C@H](O)[C@H]6O)[C@@H](O)[C@H](O)[C@H]5O)CC[C@]34C)[C@]2(C)CO)[C@H](O)[C@H](O[C@@H]2OC[C@@H](O)[C@H](O)[C@H]2O)[C@H]1O	inactive
O=c1c2ccccc2oc2ccc(O)cc12	inactive
CC(C)C(=O)Nc1cccc(Cl)c1	inactive
N=C(N)NCCCC[C@@H]1NC(=O)CCSSC[C@@H](C(N)=O)NC(=O)[C@@H]2CCCN2C(=O)[C@H](Cc2c[nH]c3ccccc23)NC(=O)[C@H](CC(=O)O)NC(=O)CNC1=O	inactive
COC(=O)c1c(C#N)c(N)nc2c1CCC2	inactive

Compound	cytotoxicity call
C[C@H](CO)N1C[C@H](C)[C@H](CN(C)Cc2ccc3c(c2)OCO3)Oc2c(NS(=O)(=O)c3cn(C)cn3)cccc2C1=O	inactive
CS(=O)(=O)N1C[C@H]2CN(Cc3ccncc3)C(=O)[C@@H]2C1	inactive
C[C@H](CO)N1C[C@H](C)[C@@H](CN(C)C(=O)CN(C)C)Oc2cc(C#Cc3ccc(F)cc3)ccc2S1(=O)=O	inactive
COc1ccccc1[C@@H](NC(=O)C1CCN(CCOc2ccc(Cl)cc2Cl)CC1)c1ccccn1	inactive
C[C@@H]1CN([C@@H](C)CO)C(=O)Cc2cc(NC(=O)Nc3cccc4ccccc34)ccc2O[C@H]1CN(C)S(=O)(=O)c1cccs1	inactive
C[C@@H]1CN([C@H](C)CO)C(=O)Cc2cc(NC(=O)C3CCCCC3)ccc2O[C@@H]1CN(C)Cc1ccc(-c2ccccc2)cc1	active
C[C@H]1CN([C@@H](C)CO)C(=O)Cc2cc(NS(=O)(=O)c3ccc(Cl)cc3)ccc2O[C@H]1CN(C)Cc1ccc(Oc2ccccc2)cc1	active
Cc1ccc(S(=O)(=O)N(C)C[C@@H]2Oc3ccc(NC(=O)Nc4cccc5ccccc45)cc3CC(=O)N([C@@H](C)CO)C[C@H]2C)cc1	inactive
CC(C)(C)C(=O)C[C@@H](Nc1ccccc1)c1ccc(Cl)cc1	inactive
Cc1ccc2c(Br)cc(Br)c(OC(=O)c3ccccc3)c2n1	active
C[C@H](CO)N1C[C@H](C)[C@H](CN(C)S(=O)(=O)c2ccccc2)OCCCC[C@H](C)Oc2ccc(NC(=O)Nc3ccc(C(F)(F)F)cc3)cc2C1=O	inactive
Cl.O=C(Nc1ccccc1)OCC(CN1CCCCC1)OC(=O)Nc1ccccc1 (stereo unspecified)	active
C[C@@H]1CCCCO[C@@H](CN(C)S(=O)(=O)c2ccccc2)[C@H](C)CN([C@H](C)CO)C(=O)c2cc(NC(=O)CCC(F)(F)F)ccc2O1	inactive
C[C@@H]1CCCCO[C@H](CN(C)C(=O)Cc2ccccc2)[C@@H](C)CN([C@H](C)CO)C(=O)c2cc(NC(=O)Nc3ccc4c(c3)OCO4)ccc2O1	inactive
C[C@H]1CCCCO[C@H](CN(C)C(=O)CCC(F)(F)F)[C@@H](C)CN([C@@H](C)CO)C(=O)c2cc(NS(=O)(=O)c3ccccc3)ccc2O1	inactive
COc1ccc(CN(C)C[C@H]2OCCCC[C@H](C)Oc3ccc(NC(=O)Nc4cccc5ccccc45)cc3C(=O)N([C@H](C)CO)C[C@@H]2C)cc1	inactive
CC(C)CC(=O)N1CCN(S(C)(=O)=O)CC1	inactive
COc1ccc(NC(=O)Nc2cccc3c2O[C@@H](CN(C)C(=O)Nc2ccc(C(F)(F)F)cc2)[C@@H](C)CN([C@@H](C)CO)C3=O)cc1	inactive
Cc1cn(Cc2ccccc2)c(=O)[nH]c1=O	inactive
